FID counter: displaces DNA intercalator in HCV helicase counter-screen | DNA fluorescent intercalator displacement, fluorescence | inhibition, % at 7.9 µM | actives 0.17% (n = 290,000); in the data active means inhibition above about 37%;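 further: 0% = vehicle and 100% = reference compound; higher means more ethidium bromide displaced from hairpin DNA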
dFosB activator: activators of mouse delta FosB homodimer; activation, % at 25 µM; purified delta FosB, TAMRA-CDK5 oligo fluorescence polarization; percent of positive-control signal above neutral wells; P13346; actives 0.99% (n = 340,000);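 active means mean activation above about 17%, with every replicate also reaching it, limit read from the data, passing the limit was not always enough; inconclusive means only one of the two conditions met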
MEKK2 WT-MEK5: raises or lowers MEK5 binding to wildtype human MEKK2 PB1 domain; Q9Y2U5; bead flow cytometry, Alexa488-MEK5 binding to MEKK2 WT; actives lie on both sides; binding response (% of control), % at 10 µM; actives 1.1% (n = 290,000); AID 1531; in the data active means binding response below about 67% or above about 130%; inconclusive means no clear call, values can overlap the other calls; inactive means in between
MEKK2mut PB1 HTS: signal of MEK5 binding to mutant human MEKK2 PB1 domain; bead flow cytometry, Alexa488-MEK5 binding to MEKK2 mutant; percent response, % at 10 µM; actives 0.35% (n = 290,000); AID 1530; in the data active means percent response above about 24%, passing the limit was not always enough
MEKK3 PB1 HTS: MEKK3-MEK5 PB1 interaction, increase or decrease; AID 1529; actives 1.4% (n = 290,000); binding response (% of control), % at 10 µM; bead-based flow cytometry, Alexa488-MEK5 binding to MEKK3; actives lie on both sides; 0 = blocked by unlabeled MEK5, 100 = vehicle;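 active means binding response more than 3 SD above or below the average of its plate-row segment, actives on both sides; inconclusive means wells at one plate position flagged as instrument error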;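 further: Alexa488 bead fluorescence after subtracting the streptavidin-only scavenger bead signal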
* = called active by the depositor; ? = inconclusive; nt = no result shown; ! = not active in a repeat; [ ] = dose if it differs, or a comment. Sampled rows, rich in hits. Any-hit rate of the full collection: about 2.9%.

SMILES | FID counter | dFosB activator | MEKK2 WT-MEK5 | MEKK2mut PB1 HTS | MEKK3 PB1 HTS
CN(C)Cc1cc(C(C)(C)c2cc(CN(C)C)c(O)c(CN(C)C)c2)cc(CN(C)C)c1O | 38* | -3 | 128 | 26 | 104
CN1CCN(CC(O)COC(c2ccc(Cl)cc2)c2ccc(Cl)cc2)CC1 (stereo unspecified) | 27 | 22* | 125 | 7 | 100
CC(=O)N1CCN(C(=O)c2cccc(S(=O)(=O)N3CCN(c4ccccc4)CC3)c2)CC1 | nt | -2 | nt | nt | nt
CCN(CC)c1ccc(/C=N/N=C(N)N)c(O)c1 | 5 | -2 | nt | 113* | 93
O=C(Nc1ccccc1N1CCCCC1)c1ccc(-c2ccc(Cl)cc2)o1 | -3 | -5 | 106 | 0 | 141*
CN(Cc1cccnc1)C(=O)CCCc1c[nH]c2ccccc12 | -10 | -3 | 135* | 26* | 104
Cc1c(Cl)cccc1NC(=O)CNC(=O)Cc1c[nH]c2ccccc12 | nt | -5 | nt | nt | nt
C#CCOCCOCCOCCNc1nc(N2CCN(C(=O)Cn3cc(CCO)nn3)CC2)nc(N2CCN(C(=O)[C@H](C)n3cc(CCCN=C(N)N)nn3)CC2)n1 | nt | -5 | nt | nt | nt
CC(=NNc1nc2ccccc2s1)c1ccncn1 | nt | -9 | nt | nt | nt
COc1cc(/C=N/NC(=O)c2ccc(COc3ccccc3Cl)o2)cc(Br)c1O | -20 | 34* | 99 | 0 | 100
O=C(COc1ccc([N+](=O)[O-])cc1)NNC(=O)Nc1ccccc1F | -11 | 11 | 106 | 9 | 107
CCN(CC)CCn1c2ccccc2c2nc3ccc([N+](=O)[O-])cc3cc21 | 44* | 51* | 104 | -1 | 97
Cc1sc2nc(CN3CCCC3)nc(N3CCN(S(=O)(=O)c4ccccc4)CC3)c2c1C | nt | 42* | nt | nt | nt
Cc1ccc2c(c1)c1c(n2CC(O)CNC(C)(C)C)CCCC1 (stereo unspecified) | 25 | 8 | 158* | 15 | 116
NC(N)=N/N=C/c1ccc(OCc2ccccc2)c(OCc2ccccc2)c1 | 23 | -311 | 302* | 116* | 89
CN(C)CCNc1ccc(CO)c2oc3ccc(O)cc3c(=O)c12 | nt | 26* | nt | nt | nt
CC1CCN(S(=O)(=O)N2CCC(C(=O)NCCN3CCOCC3)CC2)CC1 | -1 | 2 | 83 | -13 | 77
c1ccc2c(c1)nc(Nc1ccc(N3CCCCC3)cc1)c1nncn12 | -8 | -26 | -4.0* | 2 | 99
Cc1onc(C(=O)Nc2ccccc2C(F)(F)F)c1[N+](=O)[O-] | 4 | 1 | 0.0*[inhibitor] | -21 | 1.0*[inhibitor]
CCN(CC)CCn1c(=N)n(CC(O)COc2ccccc2)c2ccccc21 (stereo unspecified) | 37* | -7 | 95 | -2 | 92
Cn1nc(CC(=O)Nc2ccc(N3CCN(C(=O)OC(C)(C)C)CC3)cc2)c2ccccc2c1=O | -25 | 21* | nt | nt | nt
CC(=O)Nc1cccc(NC(=O)c2ccc(Br)cc2)c1 | 0 | -4 | 100 | -1 | 98
Cc1cc(NC(=O)c2ccc(C)c([N+](=O)[O-])c2)no1 | 1 | -3 | 81 | -11 | 85
Cc1nc(NC2=NCN(CC3CCCO3)CN2)nc2ccccc12 (stereo unspecified) | -4 | nt | nt | nt | nt
C(=N\Nc1nc2ccccc2[nH]1)/c1c[nH]c2ccccc12 | 9 | ? | 155* | 11 | 105
CC(=O)Nc1ccc(NC(=O)C(C)OC(=O)/C(C#N)=C/c2ccc(N(C)C)cc2)cc1 (stereo unspecified) | nt | 36* | nt | nt | nt
CN(CC1CCCN(CCc2cccc(C(F)(F)F)c2)C1)C(=O)c1cc2ccccc2o1 (stereo unspecified) | 27 | -17 | 131 | 24* | 103
Cc1cccc(C(=O)N/C(=C\c2ccco2)C(=O)N2CCCC2)c1 | -41 | -2 | 98 | -1 | 96
CCOC(=O)N1CCN(C(=O)C(=O)c2cn(CC(=O)N3CCCCCC3)c3ccccc23)CC1 | -45 | -18 | 2.0* | 1 | 97

Screening data deposited in PubChem BioAssay by several laboratories.
